From PubChem BioAssay (Tox21)
Records with an inconclusive call do not appear. Activity calls are given as the source filed them. Unless noted, the call rests on the fitted dose curve; in most records, active means well fitted curve in the direction sought with a large enough effect in the repeat runs; inconclusive means weak or mixed curves; inactive means no such curve, though single readings can be large; an effect the other way counts as inactive or inconclusive.

What was measured:
[1] = qHTS RealTime-Glo MT Cell Viability Assay in HEK293 cells - 8 hour (AID 1224887); further: top concentration of the series differs between compounds; nearly all actives have a fitted effect of over 50% in size
Outline: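 Nonlytic bioluminescent viability monitoring. HEK293 at 600 cells/well with reagent; 5 h settle; compound transfer by pintool; plates held at 37 C and read at set time points.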

[2] = A CellTox Green Cytotoxicity Assay to monitor cytotoxicity in HEK293 cells - 16 hour (AID 1224888); further: nearly all actives have a fitted effect of over 35% in size
Outline: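 Cytotoxicity was tracked continuously in HEK293 cells by a DNA-binding dye excluded from viable cells. Compounds were transferred in DMSO 5 h after seeding; fluorescence was recorded at intervals up to 40 h.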

[3] = qHTS RealTime-Glo MT Cell Viability Assay in HepG2 cells - 0 hour (AID 1224889); further: nearly all actives have a fitted effect of over 50% in size
Outline: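 Cells + NanoLuc/prosubstrate dispensed (600 cells/well) → 5 h at 37 C/5% CO2 → compounds in DMSO transferred → 40 h incubation at 37 C, luminescence read at 0, 8, 16, 24, 32, 40 h.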

[4] = A CellTox Green Cytotoxicity Assay to monitor cytotoxicity in HepG2 cells - 8 hour (AID 1224890); further: nearly all actives have a fitted effect of over 45% in size
Outline: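 Real-time, homogeneous cytotoxicity readout: dead-cell DNA staining by CellTox Green in HepG2 monolayers, fluorescence measured at timed intervals up to 40 h of continuous compound exposure.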

[5] = qHTS assay to identify small molecule antagonists of the estrogen receptor alpha (ER-alpha) signaling pathway using the BG1 cell line in the presence of 0.1 nM 17-beta-estradiol - cell viability counter screen (AID 1259241); further: nearly all actives have a fitted effect of over 40% in size
Outline: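 VM7Luc4E2 cells (endogenous full-length ER-alpha, 4xERE-luciferase), cultured 5 days in charcoal-stripped serum, exposed to compounds with 0.1 nM 17beta-estradiol (final) for 22 hr at 37C. Viability read in same wells as live-cell protease fluorescence after 30 min.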

[6] = qHTS assay to identify small molecule antagonists of the androgen receptor (AR) signaling pathway using the MDA cell line in the presence of 0.5 nM R1881 - cell viability counter screen (AID 1259242); further: nearly all actives have a fitted effect of over 45% in size
Outline: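 Cytotoxicity toward MDA-kb2 cells is measured by CellTiter-Fluor live-cell protease fluorescence after 16 hr compound exposure at 37C in the presence of 0.5 nM R1881 stimulator.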

[7] = target: Estrogen receptor (Homo sapiens) (UniProt P03372); assay: qHTS assay to identify small molecule antagonists of the estrogen receptor alpha (ER-alpha) signaling pathway using the BG1 cell line in the presence of 0.1 nM 17-beta-estradiol (AID 1259244); further: nearly all actives have a fitted effect of over 50% in size
Outline: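 After 5 days in hormone-depleted medium (charcoal-stripped serum, no phenol red), VM7Luc4E2 cells were seeded, incubated 24 h, then co-treated with compound and 0.1 nM (final) estradiol for 22 h before luminescence detection.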

[8] = qHTS assay to identify small molecule HDAC inhibitors (AID 1259364); further: top concentration of the series differs between compounds; nearly all actives have a fitted effect of over 45% in size
Outline: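 Homogeneous cell-based luminescent assay of endogenous class I/II HDAC activity; HCT-116 cells, 2 h compound exposure, 30 min HDAC-Glo development at RT.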

[9] = qHTS assay to identify small molecule HDAC inhibitors - cell viability counter screen (AID 1259365); further: series mostly up to about 92 µM; nearly all actives have a fitted effect of over 50% in size
Outline: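 Wild-type HCT-116 cells, 1,500/well, cultured overnight, then compound-treated 2 h at 37 C. Viability measured as ATP luminescence with CellTiter-Glo after 30 min at room temperature.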

[10] = qHTS assay to identify small molecule phospholipidosis (PLD) inducers (AID 1259344; active means well fitted curve in the direction sought with a large enough effect; an effect the other way counts as inactive or inconclusive)
Outline: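 Phospholipidosis is scored by imaging LipidTOX-stained pits in HepG2 cells exposed to compound for 24 h at 37 C; pit counts and integrated intensities per well and per cell serve as outputs.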
On the % scale 0 is the no-effect control and ±100 the full control effect.

Chain of Estrogen receptor (Homo sapiens) (P03372 whole entry, looked up): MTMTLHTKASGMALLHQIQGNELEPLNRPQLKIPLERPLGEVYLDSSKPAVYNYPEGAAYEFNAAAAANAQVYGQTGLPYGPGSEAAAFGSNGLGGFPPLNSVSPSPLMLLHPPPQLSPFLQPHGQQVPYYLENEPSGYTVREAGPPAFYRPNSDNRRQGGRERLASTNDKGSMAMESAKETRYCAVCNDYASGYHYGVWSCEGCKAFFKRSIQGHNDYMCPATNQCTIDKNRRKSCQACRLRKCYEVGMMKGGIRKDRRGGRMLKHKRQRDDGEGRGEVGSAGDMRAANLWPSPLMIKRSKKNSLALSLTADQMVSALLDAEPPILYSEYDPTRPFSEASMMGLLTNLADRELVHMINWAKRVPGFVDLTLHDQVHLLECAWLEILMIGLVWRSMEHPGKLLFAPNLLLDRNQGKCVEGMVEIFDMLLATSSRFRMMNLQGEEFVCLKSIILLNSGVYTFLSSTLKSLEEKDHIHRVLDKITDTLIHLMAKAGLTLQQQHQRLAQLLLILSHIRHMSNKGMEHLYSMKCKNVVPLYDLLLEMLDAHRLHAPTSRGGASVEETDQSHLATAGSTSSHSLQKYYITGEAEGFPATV

O=C1OC(=O)c2ccccc21
inactive: Potency [1] | Potency [2] | Potency [3] | Potency [4] | Potency [5] | Potency [6] | Potency [7] | Potency [8] | outcome [9]

CCN1CN(CC)CN(CC)C1
inactive: Potency [1] | Potency [2] | Potency [3] | Potency [4] | Potency [5] | Potency [6] | Potency [7] | Potency [8] | outcome [9]

COC(OC)C(C)c1ccccc1 (stereo not given)
inactive: Potency [1] | Potency [2] | Potency [3] | Potency [4] | Potency [5] | Potency [6] | Potency [7] | Potency [8] | outcome [9]

CCCCCCCCCCCCC1CO1 (stereo not given)
inactive: Potency [1] | Potency [2] | Potency [3] | Potency [4] | Potency [5] | Potency [6] | Potency [7] | Potency [8] | outcome [9]

Cc1ccccc1C
inactive: Potency [1] | Potency [2] | Potency [3] | Potency [4] | Potency [5] | Potency [6] | Potency [7] | Potency [8] | outcome [9]

C=C(C)C(=O)OCCCCCCOC(=O)C(=C)C
inactive: Potency [1] | Potency [2] | Potency [3] | Potency [4] | Potency [5] | Potency [6] | Potency [8] | outcome [9]

O=C1NC2NC(=O)NC2N1 (stereo not given)
inactive: Potency [1] | Potency [2] | Potency [3] | Potency [4] | Potency [5] | Potency [6] | Potency [8] | outcome [9]

O=C1c2ccccc2-c2ccccc21
inactive: Potency [1] | Potency [2] | Potency [3] | Potency [4] | Potency [5] | Potency [6] | Potency [8]

NC(Cc1c[nH]c2ccccc12)C(=O)O (stereo not given)
inactive: Potency [1] | Potency [2] | Potency [3] | Potency [4] | Potency [5] | Potency [6] | Potency [8] | outcome [9]

COCCOCCOCCOC
inactive: Potency [1] | Potency [2] | Potency [3] | Potency [4] | Potency [5] | Potency [6] | Potency [8] | outcome [9]

Nc1c(NC/C=C\COc2cc(CN3CCCCC3)ccn2)c(=O)c1=O
inactive: activity change, negative = cytotoxicity [1] 1.9% [at 15.8 µM] | activity change [2] 3.09% [at 15.8 µM, hits give high values] | activity change, negative = cytotoxicity [3] 8.54% [at 15.8 µM] | cytotoxicity increase [4] -13.1% [at 15.8 µM] | activity change, negative = cytotoxicity [5] -19.8% [at 19 µM] | viability change, negative = cytotoxic [6] -4.94% [at 19 µM] | outcome [10] | activity change, negative = inhibition [8] -4.93% [at 19 µM] | activity change, negative = cytotoxicity [9] 4.37% [at 19 µM]

CC(C)COC(=O)CCCCC(=O)OCC(C)C
inactive: Potency [1] | Potency [2] | Potency [3] | Potency [4] | Potency [5] | Potency [6] | Potency [8] | outcome [9]

CN[C@@H]1[C@@H](O)[C@@H](O[C@@H]2[C@H](O)[C@H](O[C@H]3OC(CN)=CC[C@H]3N)[C@@H](N)C[C@H]2N)OCC1(C)O (stereo not given in full)
inactive: Potency [1] | Potency [2] | Potency [3] | Potency [4] | Potency [5] | Potency [6] | outcome [10] | Potency [8] | outcome [9]

CN(C1CCCCC1)S(=O)(=O)c1ccccc1N
inactive: Potency [1] | Potency [2] | Potency [3] | Potency [4] | Potency [5] | Potency [6] | Potency [8]

CCCCC(CC)C(=O)OC(C)C (stereo not given)
inactive: Potency [1] | Potency [2] | Potency [3] | Potency [4] | Potency [5] | Potency [6] | Potency [8] | outcome [9]

CCCCCCCCCCCCOC(C)=O
inactive: Potency [1] | Potency [2] | Potency [3] | Potency [4] | Potency [5] | Potency [6] | Potency [7] | Potency [8] | outcome [9]

O=c1[nH]c(=O)c2ccccc2o1
inactive: Potency [1] | Potency [2] | Potency [3] | Potency [4] | Potency [5] | Potency [6] | outcome [10] | Potency [8] | outcome [9]

C[C@H]1O[C@H](O[C@H]2[C@H](O)[C@@H](O)[C@@H](O[C@H]3[C@H](O)[C@@H](O)[C@H](O)O[C@@H]3CO)O[C@@H]2CO)[C@H](O)[C@@H](O)[C@@H]1N[C@H]1C=C(CO)[C@@H](O)[C@H](O)[C@H]1O
inactive: Potency [1] | Potency [2] | Potency [3] | Potency [4] | Potency [5] | Potency [6] | outcome [10] | Potency [8]

CCCCOC(=O)C(=O)OCCCC
inactive: Potency [1] | Potency [2] | Potency [3] | Potency [4] | Potency [5] | Potency [6] | Potency [8] | outcome [9]

SCCSCCS
inactive: Potency [1] | Potency [2] | Potency [3] | Potency [4] | Potency [5] | Potency [6] | Potency [8] | outcome [9]

C[C@H](CCC(=O)NCC(=O)O)[C@H]1CC[C@H]2[C@@H]3[C@H](O)C[C@@H]4C[C@H](O)CC[C@]4(C)[C@H]3C[C@H](O)[C@]12C
inactive: Potency [1] | Potency [2] | Potency [3] | Potency [4] | Potency [5] | Potency [6] | Potency [8] | outcome [9]

COc1cccc2sc(N)nc12
inactive: Potency [1] | Potency [2] | Potency [3] | Potency [4] | Potency [5] | Potency [6] | Potency [7] | outcome [9]

C1CCN2C[C@@H]3C[C@@H](CN4CCCC[C@@H]34)[C@H]2C1
inactive: Potency [1] | Potency [2] | Potency [3] | Potency [4] | Potency [5] | Potency [6] | outcome [10] | Potency [8] | outcome [9]

CCOc1ccc(NC(=O)OC(C)C)cc1OCC
inactive: Potency [1] | Potency [2] | Potency [3] | Potency [4] | Potency [5] | Potency [6] | Potency [8] | outcome [9]

CN(C)CCCNCCC#N
inactive: Potency [1] | Potency [2] | Potency [3] | Potency [4] | Potency [5] | Potency [6] | Potency [8]

BrC/C=C/CBr
inactive: activity change, negative = cytotoxicity [1] -6.32% [at 15.8 µM] | activity change [2] 4.41% [at 15.8 µM, hits give high values] | activity change, negative = cytotoxicity [3] 4.43% [at 15.8 µM] | cytotoxicity increase [4] -2.29% [at 15.8 µM] | activity change, negative = cytotoxicity [5] 5.53% [at 19 µM] | viability change, negative = cytotoxic [6] 0.0069% [at 19 µM] | activity change, negative = inhibition [8] -0.207% [at 19 µM] | activity change, negative = cytotoxicity [9] 2.41% [at 19 µM]
